Screening results (PubChem BioAssay)
DT40 TDP1 no CPT = qHTS for Inhibitors of human tyrosyl-DNA phosphodiesterase 1 (TDP1): qHTS in cells in absence of CPT | AID 686978, 2013 | actives 15% (n = 420,000) | DT40 Tdp1-/- hTDP1 cells, no CPT, ATP luminescence, 48 h | Potency, µM (titrated, usually from 46.2 µM), for the others: at the highest dose activity change, negative = growth inhibition, hits mostly inhibitors; also: potency is read from the fitted curve at half-maximal effect; nearly all actives have a fitted effect of over 55% in size
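No-CPT arm: Tdp1-/-;hTDP1 DT40 cells (400/well) plus compounds, incubated ≥48 hr at 37 °C. Readout CellTiter-Glo luminescence.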
LDHA block = inhibitors of human lactate dehydrogenase A; AID 1347041; P00338; actives 0.15% (n = 480,000); purified LDHA, NADH/diaphorase-resazurin fluorescence; hits give low values; activity change, % (values are at about 110 or 230 µM); in the data active = activity change below about -30%; inconclusive = mostly about -25% to -30%;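 also: plate controls were DMSO wells for no effect and wells without enzyme for full effect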
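LDH5 2 nM; NADH 0.06 mM, pyruvate 0.2 mM; 200 mM Tris pH 7.4, EDTA, Tween-20; 5 min RT. Detection: diaphorase 0.133 mg/mL + resazurin 37 µM, fluorescence ex540/em590 at 0 and 20 min; normalized to enzyme-free and DMSO wells.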
VP16 counter = inhibits Gal4-VP16 luciferase reporter, ROR gamma counter-screen | Drosophila S2 Gal4-VP16 UAS-luciferase, luminescence, 20 h | Potency, µM (doses to about 53.6 µM), for the others: at the top dose activity, negative = inhibition, actives largely listed as inhibitors | actives 3.5% (n = 310,000);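 also: Gal4-VP16 expression switched on by copper sulfate through the metallothionein promoter; potency is read from the fitted curve at half-maximal effect; nearly all actives have a fitted effect of over 50% in size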
IL-1B inflam inh = blocks inflammasome-driven IL-1 beta release. THP-1 LPS/ATP IL-1B secretion, AlphaLISA, 16 h; hits give low values. activity change, % at 57.5 µM. actives 4.7% (n = 360,000). AID 743279; in the data active = activity change below about -50%; inconclusive = mostly about -30% to -49%
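THP-1 cells pretreated 1 hr with compounds (up to 57.5 uM final), then stimulated with LPS (250 ng/mL final) plus ATP (1.25 mM final); secreted IL-1B measured by AlphaLISA after 16 hr, decreased signal indicating inhibition.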
RORg inh = inhibitors of mouse ROR gamma transcriptional activity; AID 2551; Potency, µM (titrated, usually from 53.6 µM), for inactives: top-dose activity change, negative = inhibition, most hits filed as inhibitors; actives 5.4% (n = 310,000); Drosophila S2 Gal4-RORgamma UAS-luciferase reporter, 20 h; also: potency is read from the fitted curve at half-maximal effect; nearly all actives have a fitted effect of over 60% in size
Target sequence (P51450 whole entry, looked up, the tested form may be a part): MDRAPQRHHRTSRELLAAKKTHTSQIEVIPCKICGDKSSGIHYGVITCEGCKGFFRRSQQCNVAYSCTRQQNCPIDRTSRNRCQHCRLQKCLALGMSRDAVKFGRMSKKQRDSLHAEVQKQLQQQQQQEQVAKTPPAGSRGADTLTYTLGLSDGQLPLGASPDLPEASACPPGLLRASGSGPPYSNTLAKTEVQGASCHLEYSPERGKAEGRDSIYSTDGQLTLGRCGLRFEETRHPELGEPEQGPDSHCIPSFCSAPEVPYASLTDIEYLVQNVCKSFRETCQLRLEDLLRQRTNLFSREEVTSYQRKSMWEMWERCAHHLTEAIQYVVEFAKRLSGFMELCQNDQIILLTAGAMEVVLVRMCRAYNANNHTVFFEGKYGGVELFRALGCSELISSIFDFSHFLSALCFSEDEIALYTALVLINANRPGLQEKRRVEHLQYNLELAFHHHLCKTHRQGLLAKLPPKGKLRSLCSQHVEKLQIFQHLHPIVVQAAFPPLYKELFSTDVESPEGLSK
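In this cell-based reporter format, copper sulfate (700 uM final) drives Gal4–ROR gamma fusion expression from a metallothionein promoter in Drosophila Schneider cells; compounds preincubated 1 hr, reporter read after 20 hr at ambient temperature.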
TDP1 cell CPT = DT40-hTDP1 cell growth loss with CPT | AID 686979 | actives 12% (n = 420,000) | chicken DT40 Tdp1-/-;hTDP1 cells + 20 nM CPT, ATP luminescence, 48 h | Potency, µM (top dose mostly 46.2 µM), for inactives: top-dose activity change, negative = growth inhibition, actives largely listed as inhibitors; also: potency is read from the fitted curve at half-maximal effect; nearly all actives have a fitted effect of over 55% in size
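Chicken DT40 Tdp1-/- cells complemented with human TDP1, 400 cells/well, exposed to compounds plus 20 nM camptothecin for at least 48 h at 37 C; viability read as ATP content by CellTiter-Glo luminescence.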
Numbers without * were called inactive. Most compounds without a hit are left out; they make up all but 18% or so of the library. Unless noted, calls follow the shape of the dose curve; as a rule, active = well fitted curve in the direction sought with a large enough effect; inconclusive = small, poorly fitted or top-dose-only effect, or another doubt; inactive = no such curve, though single readings can be large; an effect the other way counts as inactive or inconclusive. Unless noted, % is scaled to controls: 0 for no effect and ±100 for the full control effect.

CNC(=O)c1ccc(NS(=O)(=O)c2ccc(NC(C)=O)cc2)cc1 was read as LDHA block 6.
Cc1ccc2cc(CCNC(=O)C(C)C)c(=O)[nH]c2c1C was read as DT40 TDP1 no CPT 1%, LDHA block -3, VP16 counter 13%, IL-1B inflam inh 6, RORg inh 14% and TDP1 cell CPT 14%.
For Cn1c(CN2CCCC2)nc2cc(NS(=O)(=O)c3ccccc3)ccc21 the results were DT40 TDP1 no CPT -5%, LDHA block 0, VP16 counter 4%, IL-1B inflam inh 2, RORg inh 11% and TDP1 cell CPT -15%.
`O=C1c2cccc3cccc(c23)C(=O)N1CCCN(C(=O)c1cccs1)c1cccc(F)c1` gave DT40 TDP1 no CPT 16µM*, LDHA block -3, VP16 counter -3%, IL-1B inflam inh 30, RORg inh -7% and TDP1 cell CPT inconclusive.
`O=C1CSC2(C(=O)Nc3ccccc32)N1c1ccc(Cl)c(Cl)c1` (stereo unspecified) gave LDHA block 16.
Screening CC(C)C[C@@H](CN1CCC[C@H]1CN1C(=O)C(=O)NC[C@@H]1Cc1ccccc1)N1C[C@H](Cc2ccccc2)N(CCc2ccccc2)C(=O)C1=O returned DT40 TDP1 no CPT inconclusive, LDHA block -4, IL-1B inflam inh -77* and TDP1 cell CPT 23µM*.
Screening Cc1cc(C(=O)COC(=O)c2ccco2)c(C)n1Cc1ccco1 returned DT40 TDP1 no CPT -15%, LDHA block -2, VP16 counter -9%, IL-1B inflam inh -13, RORg inh 35% and TDP1 cell CPT inconclusive.
For CCN1CCC2(CC1)N=C(SCC(=O)Nc1cc(F)ccc1F)C(c1ccc(F)cc1)=N2 the results were LDHA block 0.
For N#C/C(=C\c1ccccc1)C(=O)N(c1ccccn1)C1CCCCC1 the results were DT40 TDP1 no CPT 18µM*, LDHA block -1, VP16 counter inconclusive, IL-1B inflam inh -98*, RORg inh 2.8µM* and TDP1 cell CPT inconclusive.
Screening c1ccc(NCCc2ccccn2)cc1 returned DT40 TDP1 no CPT -22%, LDHA block -2, IL-1B inflam inh -9 and TDP1 cell CPT 10%.
Screening C[C@@H]1CN([C@H](C)CO)C(=O)Cc2cc(NC(=O)Nc3ccccc3)ccc2O[C@@H]1CN(C)Cc1ccc2c(c1)OCO2 returned DT40 TDP1 no CPT inconclusive, LDHA block 4, IL-1B inflam inh -64* and TDP1 cell CPT inconclusive.
`Cc1c(Nc2nc3ccccc3nc2N2CCN(c3ccccc3)CC2)c(=O)n(-c2ccccc2)n1C` gave DT40 TDP1 no CPT 15µM*, LDHA block -6, VP16 counter 4%, IL-1B inflam inh -19, RORg inh 27% and TDP1 cell CPT 21µM*.
For Cc1cc(=O)[nH]c(N/N=C/CCc2ccccc2)n1 the results were DT40 TDP1 no CPT -5%, LDHA block 2, VP16 counter 8%, IL-1B inflam inh -13, RORg inh inconclusive and TDP1 cell CPT 1%.
O=c1[nH]ccc2c(O)cccc12 was read as DT40 TDP1 no CPT 21µM*, LDHA block -7, IL-1B inflam inh 37 and TDP1 cell CPT inconclusive.
`CCCCn1c(SCC(=O)c2ccc3c(c2)OCCO3)nnc1-c1ccoc1C` gave DT40 TDP1 no CPT inconclusive, LDHA block -2, VP16 counter 15%, IL-1B inflam inh -96*, RORg inh 8% and TDP1 cell CPT inconclusive.
CCCNc1c(N)n(-c2ccccc2)c(=O)[nH]c1=O was read as DT40 TDP1 no CPT 16µM*, LDHA block -10, VP16 counter 7%, IL-1B inflam inh 0, RORg inh -7% and TDP1 cell CPT inconclusive.
Screening CN(C)c1ccc(NC(=O)c2cccc(C(=O)Nc3ccc(N(C)C)cc3)n2)cc1 returned DT40 TDP1 no CPT 6.5µM*, LDHA block 5, VP16 counter inconclusive, IL-1B inflam inh -56*, RORg inh -25% and TDP1 cell CPT 9.2µM*.
For O=C(O)c1c(Cl)cccc1Nc1ccccc1 the results were DT40 TDP1 no CPT 23µM*, LDHA block -10, IL-1B inflam inh -3 and TDP1 cell CPT -10%.
For COc1cc(OC)c(NC(=O)Nc2sc3nc4n(c(=O)c3c2C)CCC(C)CC4)cc1Cl (stereo unspecified) the results were DT40 TDP1 no CPT 5.8µM*, LDHA block -4 and TDP1 cell CPT 5.2µM*.
`CCN1CCN(C(=O)c2cc3c(-c4ccc(Cl)cc4)nn(C)c3s2)CC1` gave DT40 TDP1 no CPT inconclusive, LDHA block 2, VP16 counter -16%, IL-1B inflam inh inconclusive, RORg inh 9% and TDP1 cell CPT inconclusive.
`Cn1ncc2c(Sc3nnc(-c4ccccc4)n3-c3ccc(F)cc3F)ncnc21` gave LDHA block -2.
`CCOc1ccc(CCNC(c2cccc(Cl)c2)c2nnc(-c3ccccc3)o2)cc1OCC` (stereo unspecified) gave DT40 TDP1 no CPT 26µM*, LDHA block 2 and TDP1 cell CPT 16µM*.
CCN(CC)C(=O)Cc1nc(-c2cccs2)oc1C was read as LDHA block -1.
For O=C1c2ccccc2N2C(=O)CCC2(C(=O)Nc2ccc(F)c(F)c2)N1Cc1ccccc1 (stereo unspecified) the results were LDHA block -15.
`COc1ccc(NC(=O)c2cc(=O)c3cc(C)ccc3o2)c(OC)c1` gave LDHA block -3.
`N/C(Cc1cccc2ccccc12)=N\OC(=O)c1ccccc1F` gave DT40 TDP1 no CPT 5%, LDHA block -8, VP16 counter 0%, IL-1B inflam inh 4, RORg inh 6% and TDP1 cell CPT 7%.
For CCCc1nc(SCC(=O)Nc2ccc(N3CCOCC3)cc2)c2ccccc2n1 the results were DT40 TDP1 no CPT 5.2µM*, LDHA block 1, VP16 counter -20%, IL-1B inflam inh 3, RORg inh inconclusive and TDP1 cell CPT inconclusive.
Screening O=C(Nc1nnc(CSCc2ccc(F)cc2)s1)c1cccc([N+](=O)[O-])c1 returned DT40 TDP1 no CPT inconclusive, LDHA block -2, VP16 counter 20µM*, IL-1B inflam inh 27, RORg inh 11µM* and TDP1 cell CPT inconclusive.
